Results from PubChem BioAssay (NCI).
The panel holds about 79,000 compounds, 15% with a hit somewhere; the sample as a whole holds those more often. Calls of active or inactive are those of the source. No stated cut-off is given here; in the data, active means growth inhibition above about 70%; inactive means the rest.

What was measured:
[1] = NCI Yeast Anticancer Drug Screen. Data for the rad50 strain (AID 155);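 further: 0% = growth of vehicle-only cultures of the same strain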; conditions: S. cerevisiae rad50 strain growth inhibition; at 50.0 µM; stronger effect = higher value
Method in brief: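 DNA repair mutant yeast, compound exposure, growth read-out; inhibition is taken relative to vehicle.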

[2] = NCI Yeast Anticancer Drug Screen. Data for the mec2-1 strain (AID 157); conditions: S. cerevisiae mec2-1 strain, at 50.0 µM, stronger effect = higher value
Method in brief: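 Mutant yeast (mec2-1) grown with compound; growth inhibition relative to vehicle control reported.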

[3] = NCI Yeast Anticancer Drug Screen. Data for the sgs1 mgt1 strain (AID 161);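 further: 0% = growth of cultures given vehicle only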; conditions: S. cerevisiae sgs1 mgt1 strain, at 50.0 µM, stronger effect = higher value
Method in brief: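 Growth of a repair-deficient yeast mutant was monitored after compound treatment and expressed as inhibition relative to vehicle-treated cultures.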

[4] = NCI Yeast Anticancer Drug Screen. Data for the cln2 rad14 strain (AID 165);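 further: 0% = growth equal to vehicle treated cultures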; conditions: S. cerevisiae cln2 rad14 strain, at 50.0 µM, stronger effect = higher value
Method in brief: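 Readout is yeast growth inhibition versus vehicle-treated controls, using a strain with cln2 and rad14 alterations exposed to compound.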

[5] = NCI Yeast Anticancer Drug Screen. Data for the bub3 strain (AID 167); conditions: S. cerevisiae bub3 mutant strain, at 50.0 µM, stronger effect = higher value
Method in brief: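 In this screen, a yeast mutant lacking normal mitotic checkpoint function is challenged with compound. Relative growth versus vehicle gives the inhibition value.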

[6] = NCI Yeast Anticancer Drug Screen. Data for the mlh1 rad18 strain (AID 175); conditions: S. cerevisiae mlh1 rad18 strain growth inhibition; at 50.0 µM; stronger effect = higher value
Method in brief: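 Genetically defined yeast (DNA repair-deficient) exposed to compounds; growth inhibition determined relative to vehicle.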

Measured: growth inhibition

COc1cc(CC/C(C)=N/O)ccc1OCc1ccccc1
inactive: [1] -13.1% | [2] -21.2% | [3] 0.7% | [4] -39.6% | [5] 9.65% | [6] -22.8%

N#CC(C#N)=Cn1c(=S)[nH]c2ccc([N+](=O)[O-])cc21
inactive: [1] -13.4% | [2] -19.6% | [3] 2.75% | [4] 20.8% | [5] -9% | [6] -4.55%

O=c1[nH][nH]c(=O)c2c1nc(SCCc1ccccc1)n2Cc1ccccc1
inactive: [1] 26.4% | [2] 4.55% | [3] 11.7% | [4] 19.4% | [5] 1.8% | [6] 14.8%

COC(=O)CCC(=O)Nc1ccc(Cl)cc1C
inactive: [1] -22.8% | [2] -9.45% | [3] -19.9% | [4] -6.5% | [5] -60% | [6] -21.2%

N#CCCN(Cc1ccccc1)CN1C(=O)c2ccccc2C1=O
inactive: [1] 8.75% | [2] 5.5% | [3] 12.1% | [4] 17.9% | [5] 6.4% | [6] -10.3%

Nc1nc(N)c2c(n1)Nc1ccc(Cl)nc1S2
inactive: [2] 69.3% | [4] 52.2%
active: [1] 94.2% | [3] 89.1% | [5] 81.1% | [6] 93.8%

O=C1OC[C@H]2[C@@H]1[C@H]1O[C@@H]2C2=C(CCC2)C1=O
inactive: [1] -27.4% | [2] -38.8% | [3] -43.5% | [4] -19.7% | [5] -30.9% | [6] -51.3%

CCOC(=O)C(NC(C)=O)C(O)c1ccc(C(C)C)cc1 (configuration not stated)
inactive: [1] 10.8% | [2] 4.4% | [3] 8.45% | [4] -33.7% | [5] 14.8% | [6] 14.7%

NC(=Nc1ccccc1)c1ccc(Cl)cc1
inactive: [1] 66.2% | [3] 45.4%
active: [2] 96.5% | [4] 97.2% | [5] 98.6% | [6] 87.7%

COc1c(OC(C)=O)c(Cl)cc(C=O)c1[N+](=O)[O-]
inactive: [1] 47.1% | [2] 28.7% | [3] 30.1% | [4] 22.1% | [5] 22% | [6] 62.5%

CCCCOc1ccc2nc(C)cc(N/N=C/c3ccc(OC)c4ccccc34)c2c1
inactive: [1] 46.4% | [2] 19.6% | [3] 44.1% | [4] 42.9% | [5] -2.35% | [6] 41.1%

COc1ccc(C2CC(c3ccccc3)=Nc3ccccc3S2)cc1OC (configuration not stated)
inactive: [1] 0.25% | [2] -26.3% | [3] 11.7% | [4] 4.15% | [5] 2.4% | [6] 3.75%

NNc1cc(S(=O)(=O)O)cc(C(=O)O)c1O
inactive: [1] 14.5% | [2] 49% | [3] 31.4% | [4] -1.65% | [5] 42.1% | [6] 39.9%

COc1ccc(C2Nc3cc(Cl)ccc3NC3=C2C(=O)CC(C)(C)C3)cc1 (configuration not stated)
inactive: [1] 52.5% | [2] 30.9% | [3] 41.2% | [4] 28.6% | [5] 40.3% | [6] 54.3%

c1ccc2[nH]c(-c3nc4ccccc4s3)cc2c1
inactive: [1] -3.75% | [2] -4.45% | [3] 0.05% | [4] -60.1% | [5] -12% | [6] 1.25%

CCOC(=O)c1cc(O)cc(=O)n1C1OC(COC(=O)c2ccccc2)C(OC(=O)c2ccccc2)C1OC(=O)c1ccccc1 (configuration not stated)
inactive: [1] 49.5% | [2] -19.4% | [3] 32.6% | [4] 3.35% | [5] -9.15% | [6] -10.8%

CC12OC(=O)CC1C(c1ccccc1)(c1ccccc1)O2 (configuration not stated)
inactive: [1] -7% | [2] -8% | [3] 4.1% | [4] -50.2% | [5] 2.75% | [6] -1.85%

CC(=O)Oc1ccc(OC(C)=O)c([N+](=O)[O-])c1
inactive: [1] 24.1% | [2] 17.2% | [3] -1.65% | [4] -9.75% | [5] 1% | [6] 29.2%

CC(SC(=S)SC(C)C(=O)O)C(=O)O (configuration not stated)
inactive: [1] 6% | [2] 15.3% | [3] 22.3% | [4] 44% | [5] -6.1% | [6] 15.3%

C/C=C(/C)C1(O)CCCCC1O (configuration not stated)
inactive: [1] -4.2% | [2] 1.15% | [3] 1.2% | [4] -2.7% | [5] -4% | [6] -11.3%

NS(=O)(=O)c1cc(C(=O)O)c(O)c2ccccc12
inactive: [1] 9.85% | [2] 3.3% | [3] 1.15% | [4] -23.8% | [5] 6.6% | [6] 15.6%

Cc1ccc(N(CN2C(=O)CCC2=O)CS(=O)(=O)c2ccc(C)cc2)cc1
inactive: [1] -1.85% | [2] -8.6% | [3] -9.15% | [4] 21.4% | [5] -5.65% | [6] 0.8%

CCS(=O)(=O)CC(C)O (configuration not stated)
inactive: [1] 13.7% | [2] -11.3% | [3] -4.2% | [4] 10.1% | [5] 11% | [6] -7.95%

CC1(C)CCC(C)(C)C1C(=O)NC(O)C(=O)O (configuration not stated)
inactive: [1] -21.4% | [2] 8.8% | [3] -33% | [4] -2.2% | [5] 3.25% | [6] -9.8%

O=C(COc1ccccc1)OCCCl
inactive: [1] -7.8% | [2] -15.3% | [3] -15.4% | [4] -67.5% | [5] -25.8% | [6] -75.9%

CC12CC3CC(O)(C1)CC(O)(C3)C2
inactive: [1] 7.25% | [2] -11.1% | [3] -1.45% | [4] 22.2% | [5] -8.3% | [6] 4.15%

CCc1ccc2oc(-c3cc(O)c(-c4nc5cc(CC)ccc5o4)cc3O)nc2c1
inactive: [1] -19.2% | [2] -25.9% | [3] -22.2% | [4] 1.1% | [5] -25.5% | [6] 12.6%

CCCCCCCCCCCCCCCC[N+](C)(C)CCNC(C)=O
active: [1] 99.2% | [2] 99.6% | [3] 99.7% | [4] 98.7% | [5] 99.2% | [6] 99.5%

O=C(NC1CCCCC1)C1C(=O)C(=O)N(C2CCCCC2)C1=O (configuration not stated)
inactive: [1] -14.5% | [2] -1.35% | [3] -13.9% | [4] -8.65% | [5] -5.8% | [6] -28.2%

N=C(N)C1CC1
inactive: [1] -6.75% | [2] -9.5% | [3] -8.9% | [4] 12.8% | [5] 2.4% | [6] -13.2%

O=C(O)CCS.[Cu+2]
inactive: [1] -11.8% | [2] -25.3% | [3] -9.05% | [4] -10.7% | [5] -29.9% | [6] -14.8%

CCC(C)OC(=S)S.[Ag] (configuration not stated)
inactive: [1] 5.25% | [2] -7.2% | [3] 0.7% | [4] -9.4% | [5] -1.85% | [6] 10.7%

O=C(C(CO)c1ccccc1)N1CCOCC1 (configuration not stated)
inactive: [1] -10.3% | [2] -15.4% | [3] -3.45% | [4] -23.4% | [5] 4.35% | [6] 2.55%

CCN(CC)C(=O)COc1ccc(Cl)c(C)c1
inactive: [1] 9.5% | [2] 3.45% | [3] 6.4% | [4] 27.6% | [5] 33.6% | [6] 19.4%

CC(=O)CCC(=O)C(=[N+]=[N-])S(=O)(=O)c1ccccc1
inactive: [1] -15.6% | [2] -0.2% | [3] -26.1% | [4] 2.85% | [5] -9.7% | [6] -9.2%

COC(=O)[C@@]12C(=O)N[C@@H](Cc3ccccc3)[C@@H]1[C@H](C)C(C)=C[C@@H]2CO
inactive: [1] -27.4% | [2] -45.3% | [3] -44.9% | [4] -27.8% | [5] -32.2% | [6] -24.3%

COC1=CCC2=C(C1)C1(C)CCCC(C)(CO)C1CC2 (configuration not stated)
inactive: [1] 3.1% | [2] 18.5% | [3] -7.9% | [4] 3.4% | [5] 14% | [6] 58.2%

COc1ccc(C(=O)CC(C#N)c2ccccc2Cl)cc1 (configuration not stated)
inactive: [1] 19.8% | [2] 39% | [3] 41.2% | [4] 13.1% | [5] 64% | [6] 8.6%

O=NN(CCCl)C(=O)NC1CCC(O)CC1 (configuration not stated)
inactive: [1] -16.9% | [2] -10.8% | [3] -24% | [4] 13.2% | [5] -4.2% | [6] -4.2%

Clc1ccc(OCc2nnc3n2N=C(c2ccc(Br)cc2)CS3)cc1
inactive: [1] 5.5% | [2] 8.35% | [3] 8.8% | [4] 7.05% | [5] -5% | [6] 13.6%

CC1(C)CCC(=O)OC1C[N+](=O)[O-] (configuration not stated)
inactive: [1] 39.8% | [2] -10.8% | [3] 24.2% | [4] 11.8% | [5] 0.3% | [6] 39.4%

CCC1CN2CCc3cc(OC)c(OC)cc3C2CC1(O)C#N (configuration not stated)
inactive: [1] 9.9% | [2] 18.9% | [3] -5.9% | [4] 0.6% | [5] 12.8% | [6] 39%
